Laboratory results as given in PubChem BioAssay (Tox21).
Values joined by “and” are separate entries in the source; they are usually repeats but may differ in a detail not shown here. Identical values can stand only once. Active and inactive are the calls of the source. Unless noted, calls come from the whole dose curve; as a rule, active = well fitted curve in the direction sought with a large enough effect in the repeat runs; inconclusive = weak or mixed curves; inactive = no such curve, though single readings can be large; an effect the other way counts as inactive or inconclusive.

How the values were obtained:
[1] = qHTS assay to identify small molecule antagonists of the thyroid receptor (TR) signaling pathway - cell viability counter screen (AID 743064); note: nearly all actives have a fitted effect of over 50% in size; note: potency is the fitted concentration of half-maximal effect
Method in brief: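 In-well cytotoxicity read by CellTiter-Fluor (30 min, 37 C) following 23.5 h exposure of GH3 cells bearing a TRE-luciferase sensor. Compounds were added alongside 1 nM (final) T3 to drive TR transactivation.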

[2] = test system: thyroid hormone receptor (rat, GH3 cells); assay: qHTS assay to identify small molecule agonists of the thyroid receptor (TR) signaling pathway (AID 743066; calls by dose curve)
[3] = qHTS assay to identify small molecule antagonists of the estrogen receptor alpha (ER-alpha) signaling pathway using the BG1 cell line (AID 743080; calls by dose curve;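 note: BG1 cells stimulated with 17beta-estradiol alongside compound; series mostly up to about 70 µM; nearly all actives have a fitted effect of over 25% in size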)
Method in brief: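 BG1Luc4E2, endogenous ER-alpha, 4xERE-luc; 5 d charcoal-stripped FBS, phenol red free; 24 h plating; cpd + 17beta-estradiol 21.5 h, 37 C/5% CO2; CellTiter-Fluor viability 30 min, then ONE-Glo luciferase 30 min RT.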

[4] = qHTS assay to identify small molecule antagonists of the estrogen receptor alpha (ER-alpha) signaling pathway using the BG1 cell line - cell viability counter screen (AID 743081);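 note: compound given together with 17beta-estradiol as the ER stimulus; series mostly up to about 70 µM; nearly all actives have a fitted effect of over 45% in size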
[5] = molecular target: Aromatase (Homo sapiens) (UniProt P11511); assay: qHTS assay to identify aromatase inhibitors (AID 743083); note: nearly all actives have a fitted effect of over 55% in size; note: potency is the fitted concentration of half-maximal effect; for activity, negative = inhibition: series mostly up to about 70 µM
Sequence of Aromatase (Homo sapiens) (P11511 whole entry, looked up): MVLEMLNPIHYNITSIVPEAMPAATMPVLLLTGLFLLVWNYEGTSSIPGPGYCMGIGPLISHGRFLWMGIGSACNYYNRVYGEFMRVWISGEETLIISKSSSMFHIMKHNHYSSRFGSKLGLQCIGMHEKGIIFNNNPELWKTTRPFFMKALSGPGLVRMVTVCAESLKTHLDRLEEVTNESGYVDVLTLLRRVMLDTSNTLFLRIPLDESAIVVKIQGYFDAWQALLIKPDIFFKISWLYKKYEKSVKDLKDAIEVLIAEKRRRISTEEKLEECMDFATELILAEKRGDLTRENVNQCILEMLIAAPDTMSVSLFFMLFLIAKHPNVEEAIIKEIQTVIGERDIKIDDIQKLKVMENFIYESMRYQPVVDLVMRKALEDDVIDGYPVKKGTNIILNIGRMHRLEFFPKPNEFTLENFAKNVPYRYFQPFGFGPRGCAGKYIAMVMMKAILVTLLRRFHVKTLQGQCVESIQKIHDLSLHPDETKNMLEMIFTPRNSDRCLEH

[6] = qHTS assay to identify aromatase inhibitors - cell viability counter screen (AID 743084);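 note: cells stimulated with testosterone during compound exposure; nearly all actives have a fitted effect of over 55% in size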; note: potency is the fitted concentration of half-maximal effect
[7] = molecular target: Aryl hydrocarbon receptor (Homo sapiens) (UniProt P35869); assay: qHTS assay to identify small molecule that activate the aryl hydrocarbon receptor (AhR) signaling pathway (AID 743085);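 note: HG2L7.5c1 human HepG2 liver cells with stably integrated DRE-driven firefly reporter; series mostly up to about 70 µM; nearly all actives have a fitted effect of over 15% in size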
Sequence of Aryl hydrocarbon receptor (Homo sapiens) (P35869 whole entry, looked up): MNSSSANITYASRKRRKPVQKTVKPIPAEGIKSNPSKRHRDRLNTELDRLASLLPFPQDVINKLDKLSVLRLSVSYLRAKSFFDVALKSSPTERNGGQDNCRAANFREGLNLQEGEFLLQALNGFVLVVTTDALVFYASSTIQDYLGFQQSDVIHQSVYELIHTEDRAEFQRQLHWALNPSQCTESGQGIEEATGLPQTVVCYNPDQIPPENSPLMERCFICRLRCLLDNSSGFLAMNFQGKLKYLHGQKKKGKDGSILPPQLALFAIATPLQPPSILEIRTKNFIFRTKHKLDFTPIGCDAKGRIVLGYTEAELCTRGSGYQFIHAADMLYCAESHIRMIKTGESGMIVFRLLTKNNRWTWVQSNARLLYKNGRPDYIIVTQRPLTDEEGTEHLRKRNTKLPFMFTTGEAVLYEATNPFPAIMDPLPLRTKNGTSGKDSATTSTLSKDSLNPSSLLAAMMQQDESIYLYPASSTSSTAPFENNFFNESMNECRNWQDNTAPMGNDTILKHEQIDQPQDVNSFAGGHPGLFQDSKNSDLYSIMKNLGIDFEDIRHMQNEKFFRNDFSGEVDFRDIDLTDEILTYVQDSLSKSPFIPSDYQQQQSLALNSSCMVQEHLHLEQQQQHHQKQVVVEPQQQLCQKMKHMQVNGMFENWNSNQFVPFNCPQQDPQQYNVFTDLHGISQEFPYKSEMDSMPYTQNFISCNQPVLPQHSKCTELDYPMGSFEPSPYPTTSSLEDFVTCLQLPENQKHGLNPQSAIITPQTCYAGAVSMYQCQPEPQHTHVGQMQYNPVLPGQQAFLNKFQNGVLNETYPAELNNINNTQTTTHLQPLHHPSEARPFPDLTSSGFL
Method in brief: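 Luminescence (ONE-Glo) from a dioxin-responsive-element luciferase reporter in HG2L7.5c1 HepG2 cells after 24 hr compound exposure at 37C; viability measured by CellTiter-Fluor fluorescence beforehand.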

[8] = qHTS assay to identify small molecule that activate the aryl hydrocarbon receptor (AhR) signaling pathway - cell viability counter screen (AID 743086);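 note: HepG2 liver cells carrying the AhR DRE luciferase reporter; series mostly up to about 70 µM; nearly all actives have a fitted effect of over 45% in size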
Method in brief: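 HepG2-AhR-luc (HG2L7.5c1) cells, 4000/well, treated 24 h at 37 C with compound; viability measured as CellTiter-Fluor fluorescence after 30 min in the same wells as the luciferase read.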

[9] = molecular target: Peroxisome proliferator-activated receptor gamma (Homo sapiens) (UniProt P37231); assay: qHTS assay to identify small molecule agonists of the peroxisome proliferator-activated receptor gamma (PPARg) signaling pathway (AID 743094; active = well fitted activation curve with a large enough effect in the signal ratio in the repeat runs, not every such curve was filed as active; inconclusive = weak or mixed curves, or effect the other way; inactive = no such curve, though single readings can be large or run the other way; the % refers to the signal ratio)
Sequence of Peroxisome proliferator-activated receptor gamma (Homo sapiens) (P37231 whole entry, looked up): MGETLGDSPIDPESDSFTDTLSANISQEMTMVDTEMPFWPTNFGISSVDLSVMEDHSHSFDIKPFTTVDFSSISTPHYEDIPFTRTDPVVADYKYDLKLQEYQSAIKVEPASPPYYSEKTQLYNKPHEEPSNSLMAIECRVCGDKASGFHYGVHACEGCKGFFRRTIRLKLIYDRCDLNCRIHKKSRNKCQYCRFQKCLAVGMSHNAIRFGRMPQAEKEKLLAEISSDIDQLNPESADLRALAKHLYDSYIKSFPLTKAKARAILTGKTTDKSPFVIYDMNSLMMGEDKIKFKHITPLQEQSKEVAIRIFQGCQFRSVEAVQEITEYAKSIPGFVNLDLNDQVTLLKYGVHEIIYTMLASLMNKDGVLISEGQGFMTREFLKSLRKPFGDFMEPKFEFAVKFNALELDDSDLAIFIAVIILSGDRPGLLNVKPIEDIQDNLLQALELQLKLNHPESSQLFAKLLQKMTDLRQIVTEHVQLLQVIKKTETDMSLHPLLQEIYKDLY
Method in brief: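 GeneBLAzer PPARg UAS-bla HEK293H cells carrying a stably integrated beta-lactamase reporter were pre-incubated 5 h at 37C, then exposed to compounds in DMSO for 17 h at 37C; LiveBLAzer B/G FRET substrate was added for 1 h at room temperature and fluorescence read.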

[10] = qHTS assay for small molecule agonists of the antioxidant response element (ARE) signaling pathway - cell viability counter screen (AID 743203; calls by dose curve; note: nearly all actives have a fitted effect of over 55% in size; note: potency is the fitted concentration of half-maximal effect)
Method in brief: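 CellSensor ARE-bla HepG2 cells, 2,000 per well, rested 5 hrs at 37C/5% CO2, then exposed to compound in DMSO for 16 hrs; viability read as CellTiter-Glo luminescence after 30 min at room temperature, in the reporter wells.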

[11] = qHTS assay for small molecule activators of the heat shock response signaling pathway - cell viability counter screen (AID 743209); note: nearly all actives have a fitted effect of over 50% in size
Method in brief: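 CellSensor HSE-bla HeLa cells, plated overnight at 37 C/5% CO2, were exposed to compounds in DMSO for 5 h at 37 C. Viability was then read in the same wells by CellTiter-Glo luminescence after 30 min at room temperature.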

[12] = qHTS assay to identify small molecule antagonists of the thyroid receptor (TR) signaling pathway (AID 743065); note: nearly all actives have a fitted effect of over 55% in size; note: potency is the fitted concentration of half-maximal effect; for activity, negative = inhibition: series mostly up to about 70 µM
Method in brief: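 GH3.TRE-Luc rat pituitary cells (two TREs driving luciferase) were dosed with compound, then stimulated with 1 nM T3 (final) for 23.5 h at 37 C. ONE-Glo luminescence was the read-out, with CellTiter-Fluor fluorescence as the cytotoxicity counter-screen.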

[13] = qHTS assay to identify small molecule antagonists of the peroxisome proliferator-activated receptor gamma (PPARg) signaling pathway - cell viability counter screen (AID 743194); conditions: Potency: co-treated with 50 nM rosiglitazone; note: nearly all actives have a fitted effect of over 55% in size; note: potency is the fitted concentration of half-maximal effect
Method in brief: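 Cytotoxicity counter screen in PPARg-bla HEK293H cells, same wells as reporter assay. Compounds plus 50 nM rosiglitazone (final) for 17 h at 37 C, then viability read by CellTiter-Glo luminescence.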

[14] = qHTS assay for small molecule activators of the heat shock response signaling pathway (AID 743210; active = well fitted activation curve with a large enough effect in the signal ratio in the repeat runs, with a control signal flat, not every such curve was filed as active; inconclusive = weak or mixed curves; the % refers to the signal ratio; note: series mostly up to about 63 µM)
Method in brief: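 HSE-bla HeLa cells (beta-lactamase reporter under heat shock response elements), plated overnight, then exposed to compounds 5 h at 37 C; LiveBLAzer B/G FRET substrate added, 2.5 h at room temperature, fluorescence intensity read.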

[15] = qHTS assay to identify small molecule antagonists of the estrogen receptor alpha (ER-alpha) signaling pathway - cell viability counter screen (AID 743074; calls by dose curve;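 note: HEK293 cells carrying ER-alpha-UAS-bla reporter stimulated with 17beta-estradiol; nearly all actives have a fitted effect of over 45% in size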)
[16] = molecular target: Peroxisome proliferator-activated receptor gamma (Homo sapiens) (UniProt P37231); assay: qHTS assay to identify small molecule antagonists of the peroxisome proliferator-activated receptor gamma (PPARg) signaling pathway (AID 743191; calls by dose curve; note: nearly all actives have a fitted effect of over 30% in size; note: potency is the fitted concentration of half-maximal effect)
Method in brief: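 GeneBLAzer PPARg UAS-bla HEK293H cells, 5 h post-plating, exposed to compounds 17 h at 37C. LiveBLAzer B/G FRET substrate added for 1 h at room temperature; beta-lactamase reporter read by fluorescence intensity.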

[17] = qHTS assay for small molecule agonists of the antioxidant response element (ARE) signaling pathway (AID 743202; active = well fitted activation curve with a large enough effect in the signal ratio in the repeat runs, not every such curve was filed as active; inconclusive = weak or mixed curves, or effect the other way; inactive = no such curve, though single readings can be large or run the other way; the % refers to the signal ratio; note: potency is the fitted concentration of half-maximal effect)
Method in brief: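 ARE-bla HepG2 cells (beta-lactamase reporter under the antioxidant response element), plated 5 hours, then exposed to compounds 16 hours at 37 C. LiveBLAzer B/G FRET substrate added for 2 hours at room temperature; fluorescence intensity read.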

[18] = molecular target: Estrogen receptor (Homo sapiens) (UniProt P03372); assay: qHTS assay to identify small molecule antagonists of the estrogen receptor alpha (ER-alpha) signaling pathway (AID 743069; active = well fitted curve in the direction sought with a large enough effect in the signal ratio in the repeat runs, not every such curve was filed as active; inconclusive = weak or mixed curves, or effect the other way; inactive = no such curve, though single readings can be large or run the other way; the % refers to the signal ratio; note: potency is the fitted concentration of half-maximal effect)
Sequence of Estrogen receptor (Homo sapiens) (P03372 whole entry, looked up): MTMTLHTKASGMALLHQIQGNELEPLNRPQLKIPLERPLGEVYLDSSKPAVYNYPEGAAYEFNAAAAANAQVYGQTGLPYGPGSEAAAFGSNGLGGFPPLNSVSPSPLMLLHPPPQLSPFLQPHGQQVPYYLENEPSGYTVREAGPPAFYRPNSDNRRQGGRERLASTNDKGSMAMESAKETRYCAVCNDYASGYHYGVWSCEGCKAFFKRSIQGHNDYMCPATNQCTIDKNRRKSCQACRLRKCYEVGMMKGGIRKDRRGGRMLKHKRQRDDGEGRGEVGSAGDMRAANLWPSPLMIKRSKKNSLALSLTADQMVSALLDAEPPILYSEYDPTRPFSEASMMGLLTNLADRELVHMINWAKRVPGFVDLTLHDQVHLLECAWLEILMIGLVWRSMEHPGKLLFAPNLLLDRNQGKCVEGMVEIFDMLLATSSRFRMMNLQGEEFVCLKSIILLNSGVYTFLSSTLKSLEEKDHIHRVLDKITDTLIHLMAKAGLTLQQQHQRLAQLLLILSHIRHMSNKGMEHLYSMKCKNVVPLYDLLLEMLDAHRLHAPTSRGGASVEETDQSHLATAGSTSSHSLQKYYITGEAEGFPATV
Method in brief: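 HEK293 ER-alpha-UAS-bla GripTite cells, held overnight in 2% charcoal-stripped FBS, 5,000 cells/well, preincubated 4 h, then compound plus 17beta-estradiol for 18 h at 37C. Beta-lactamase read by LiveBLAzer B/G FRET substrate, 2 h at room temperature.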

[19] = molecular target: Estrogen receptor (Homo sapiens) (UniProt P03372); assay: qHTS assay to identify small molecule agonists of the estrogen receptor alpha (ER-alpha) signaling pathway (AID 743075; calls by dose curve)
[20] = molecular target: Estrogen receptor (Homo sapiens) (UniProt P03372); assay: qHTS assay to identify small molecule agonists of the estrogen receptor alpha (ER-alpha) signaling pathway using the BG1 cell line (AID 743079); note: nearly all actives have a fitted effect of over 20% in size
% is set by controls: 0 for no effect and ±100 for the full control effect.

CCCCCCCCCCCCN=C(N)N
inactive: activity change, negative = cytotoxic [1] -13.9% [at 3.79 µM] | activation [2] -1.59% [at 3.63 µM] | activity change, negative = inhibition [3] -30.4% [at 3.79 µM] | activity change, negative = cytotoxicity [4] -12.7% [at 3.79 µM] | activity, negative = inhibition [5] -1.41% [at 3.79 µM] | activity change, negative = cytotoxicity [6] -14.3% [at 3.79 µM] | activation [7] -0.0242% [at 3.79 µM] | viability change, negative = cytotoxic [8] -4.27% [at 3.79 µM] | activation [9] 0.522% [at 3.17 µM] | viability change, negative = cytotoxic [10] -8.9% [at 3.74 µM] | activity change, negative = cytotoxicity [11] -18.4% [at 2.7 µM]

C[C@@H]1C[C@@H]([C@H](O)CC2CC(=O)NC(=O)C2)C(=O)[C@@H](C)C1
inactive: Potency [2] | Potency [4] | Potency [9] | Potency [13] | Potency [10] | Potency [11] | Potency [14]
active: Potency [1] 237 nM | Potency [12] 66.8 nM and 60.8 nM | Potency [5] 750 nM and 383 nM

O=[N+]([O-])/C=C/c1ccccc1
inactive: Potency [2] | Potency [15] | Potency [4] | Potency [8] | Potency [11]
active: Potency [1] 13.9 µM and 9.69 µM | Potency [12] 12.4 µM and 7.7 µM | Potency [5] 27.8 µM | Potency [6] 31.1 µM and 54.5 µM | Potency [13] 31.4 µM and 24.5 µM | Potency [10] 22 µM and 15.4 µM

CCC(=O)O[C@@H]1C=C2CCC3C(CCC4(C)C3CC[C@@H]4OC(=O)CC)C2CC1 (some centres not stated)
inactive: Potency [16] | Potency [13] | Potency [17] | Potency [10] | Potency [11] | Potency [14]

O=S(=O)(Cl)Cl
inactive: Potency [1] | Potency [18] | Potency [15] | Potency [19] | Potency [20] | Potency [4] | Potency [5] | Potency [7] | Potency [8] | Potency [9] | Potency [16] | Potency [13] | Potency [17] | Potency [10] | Potency [11] | Potency [14]

CC(CC(C(N)=O)(c1ccccc1)c1ccccc1)N(C)C (configuration not stated)
inactive: Potency [13] | Potency [10] | Potency [11] | Potency [14]

CCOP(=O)(SC(C)CC)N1CCSC1=O (configuration not stated)
inactive: Potency [1] | Potency [15] | Potency [4] | Potency [5] | Potency [6] | Potency [7] | Potency [8] | Potency [9] | Potency [13] | Potency [10] | Potency [11] | Potency [14]

N#CC(C#N)=Cc1ccc(O)c(O)c1
inactive: Potency [2] | Potency [18] | Potency [15] | Potency [20] | Potency [3] | Potency [4] | Potency [5] | Potency [6] | Potency [7] | Potency [8] | Potency [9] | Potency [16] | Potency [10] | Potency [11] | Potency [14]
active: Potency [12] 26.6 µM

O=C(O)C(F)(F)C(F)(F)C(F)(F)C(F)(F)C(F)(F)C(F)(F)C(F)(F)C(F)(F)F
active: Potency [18] 27.5 µM [inconclusive] | Potency [17] 6.86 µM | Potency [10] 61.1 µM
inactive: Potency [2] | Potency [15] | Potency [19] | Potency [20] | Potency [3] | Potency [4] | Potency [5] | Potency [6] | Potency [7] | Potency [8] | Potency [13] | Potency [11]

O=C(NC(=O)c1cc(F)c(F)cc1Cl)Nc1cc(F)ccc1N1CCC(C(=O)O)CC1
inactive: Potency [1] | Potency [15] | Potency [19] | Potency [20] | Potency [3] | Potency [4] | Potency [5] | Potency [6] | Potency [7] | Potency [8] | Potency [17] | Potency [10] | Potency [11] | Potency [14]
active: Potency [16] 1.9 µM

COC(=O)Cc1ccccc1
inactive: Potency [1] | Potency [15] | Potency [19] | Potency [20] | Potency [3] | Potency [4] | Potency [5] | Potency [6] | Potency [7] | Potency [8] | Potency [9] | Potency [17] | Potency [10] | Potency [11] | Potency [14]

CCCCCCCCCCCCCCCl
inactive: Potency [12] | Potency [2] | Potency [15] | Potency [19] | Potency [20] | Potency [3] | Potency [4] | Potency [5] | Potency [6] | Potency [8] | Potency [9] | Potency [13] | Potency [17] | Potency [10] | Potency [11] | Potency [14]

NC(=S)c1c(Cl)cccc1Cl
inactive: Potency [1] | Potency [15] | Potency [19] | Potency [20] | Potency [3] | Potency [4] | Potency [5] | Potency [6] | Potency [7] | Potency [8] | Potency [9] | Potency [13] | Potency [17] | Potency [10] | Potency [11] | Potency [14]

CCOc1cccc(C2(N3CCN(c4ccccc4)CC3)CCC(C)CC2)c1 (configuration not stated)
inactive: Potency [12] | Potency [2] | Potency [18] | Potency [19] | Potency [20] | Potency [4] | Potency [5] | Potency [6] | Potency [8] | Potency [9] | Potency [16] | Potency [13] | Potency [17] | Potency [10] | Potency [11]

CC(C)C1(C)N=C(c2ncccc2C(=O)O)NC1=O (configuration not stated)
inactive: Potency [12] | Potency [2] | Potency [18] | Potency [15] | Potency [19] | Potency [20] | Potency [3] | Potency [4] | Potency [5] | Potency [6] | Potency [7] | Potency [8] | Potency [9] | Potency [16] | Potency [13] | Potency [17] | Potency [10] | Potency [11] | Potency [14]

C=CC(=O)OCC
inactive: Potency [12] | Potency [2] | Potency [15] | Potency [19] | Potency [20] | Potency [3] | Potency [4] | Potency [5] | Potency [6] | Potency [7] | Potency [8] | Potency [9] | Potency [13] | Potency [17] | Potency [10] | Potency [11] | Potency [14]

CC(Oc1cccc(Cl)c1)C(=O)O (configuration not stated)
inactive: Potency [12] | Potency [2] | Potency [15] | Potency [4] | Potency [5] | Potency [6] | Potency [7] | Potency [9] | Potency [13] | Potency [17] | Potency [10] | Potency [11] | Potency [14]
